57 compounds from PubChem BioAssay AID2717 (Broad Institute, 2010) can be followed below.

For orientation: inhibition means the relative decrease from the control value, in per cent.

In all, about 300,000 compounds went through this assay and about 3,200 (1.1%) were called active. The list comes from a sample in which actives are over-represented; it also holds similar structures and randomly drawn compounds. Unmarked numbers belong to inactive results. Rule as the data show it: active = inhibition above about 75%; inconclusive = no clear call, values can overlap the other calls; inactive = below that; tested in HMLE shEcad cells.

The test in a line: growth suppression of cancer stem-like cells – cell-based, luminescence, primary screen (AID 2717). The following applies: cancer stem cell-like cells viability, at 7.5 µM, active compounds read high.
With `O=c1ccc2c(-c3ccccc3S(=O)(=O)O)c3ccc(O)c(O)c3oc-2c1O`, the inhibition was 25.4%. For the compound `COC(=O)C1=C(C)N(Cc2ccccc2)C(=NCCCOC(C)C)N[C@H]1c1ccccc1`, the inhibition was 0.115%. As for `CN(CC(=O)Nc1ccc(C(N)=O)cc1)S(=O)(=O)c1ccc2c(c1)OCCO2`, the inhibition was -1.86%. On to `COC(=O)c1ccc(/C=C/c2c(-c3ccc(OC)cc3)sc3ccccc23)cc1`, for which the inhibition was 120% (active).

On to `C=CCCC(=O)Nc1nc(C)c(-c2csc(Nc3ccc(Cl)cc3)n2)s1`, for which the inhibition is 99% (active). Consider `O=C(CCCOc1ccccc1)NNC(=O)c1ccc(Cl)cc1`, for which the inhibition was -7.46%.

Take `O=C(NNS(=O)(=O)c1c(F)cc(F)c(Cl)c1F)C12CC3CC(CC(C3)C1)C2`: the inhibition was -12.7%. With `CC(C)(C)OC(=O)CNC(=O)c1[nH]cnc1C(=O)N[C@@H](CCCCN)C(=O)OC(C)(C)C`, the inhibition is -4.68%. For `CC(=O)Nc1ccc(N2C(=O)C3C4C=CC(CC4)C3C2=O)cc1` (configuration not stated), the inhibition was 5.09%.

Turning to `O=C(c1ccc(S(=O)(=O)NCc2ccco2)cc1)N1CCN(c2ccccc2)CC1`, the inhibition was -16.3%.

For `CCCCCCc1ccc(O)cc1O`, the inhibition was -10.2%. With `O=c1c(-c2ccccc2)coc2cc(O)ccc12`, the inhibition is 0.886%. For `Cc1ccc(C(=O)O)cc1NC(=O)c1ccc(Cn2nc(C)c(Cl)c2C)o1`, the inhibition was -28.7%. On to `Cc1ccc(CC(=O)Nc2ccc(OC(F)F)c(Cl)c2)cc1C`, for which the inhibition is 33.3%. On to `COCCN(CCOC)S(=O)(=O)NC[C@H]1O[C@@H](n2cnc3c(N)ncnc32)[C@H](O)[C@@H]1O`, for which the inhibition is 2.3%.

Take `NCCN1CCN2C(=O)CN(C(=O)c3ccccc3)CC12` (configuration not stated): the inhibition is -9.2%.

Regarding `C=C(C)COc1ccc(-c2n[nH]c(C)c2-c2ccccc2OC)c(O)c1`, the inhibition is 102% (active). In the case of `Cc1ccc(-c2csc(-c3c[nH]c4ccccc34)n2)cc1`, the inhibition was 0.177%.

For `O=C(CN1C(=O)c2ccccc2C1=O)NCc1ccc(C(=O)O)cc1`, the inhibition was 12.4%. The result for `O=C(Nc1cccc(S(=O)(=O)NC2=NCCC2)c1)c1ccc(F)cc1F` reads 17.5%; that for `COc1ccc(C(=O)C(C)OC(=O)c2cccc(S(=O)(=O)Nc3c(C)n(C)n(-c4ccccc4)c3=O)c2)cc1` (configuration not stated), -12.3%; that for `O=C(Nc1ccccc1)/C(=C/c1ccc([N+](=O)[O-])cc1)NC(=O)c1ccccc1`, -13%. The result for `CC(C)=CCc1c(O)c(CC=C(C)C)c2occ(-c3ccc(O)cc3)c(=O)c2c1O` reads 100% (active). Turning to `O=C(/C=C(O)/C=C/c1ccc(O)cc1)/C=C/c1ccc(O)cc1`, the inhibition was 44.3%. `CC[C@]1(O)CC2CN(CCc3c([nH]c4ccccc34)[C@@](C(=O)OC)(c3cc4c(cc3OC)N(C=O)[C@H]3[C@@](O)(C(=O)OC)[C@H](OC(C)=O)[C@]5(CC)C=CCN6CC[C@]43[C@@H]65)C2)C1` (some centres not stated): the inhibition is 62.5%. To `O=C(Nc1cccc(S(=O)(=O)N2CCCC2)c1)c1cncc(Br)c1` belongs -1.23%; to `COc1cc(C(=O)OCc2cc(=O)n3ccsc3n2)ccc1OC(C)C`, -20.6%; to `CC[C@@H]1Cc2cc(O)ccc2C2=C1c1ccc(O)cc1C[C@H]2CC`, 102% (active). As to `CCC(C)(C)c1ccc(Oc2ccc(NC(=O)COC(=O)C3=COCCO3)cc2)cc1`, the inhibition is 103% (active). For the compound `C[C@H](CO)N1C[C@H](C)[C@@H](CN(C)S(=O)(=O)c2ccc(F)cc2)Oc2ccc(NC(=O)CCC(F)(F)F)cc2C1=O`, the inhibition was 4.59%. `COc1ccc(NC(=O)/C(Cl)=C(/Cl)S(=O)Cc2ccc(C)cc2)cn1` (configuration not stated): the inhibition was 112% (active).

For the compound `Cc1ccc(C(=O)NCC(=O)NC2CC2)cc1`, the inhibition was -14.8%.

Turning to `COc1ccc(C)cc1NC(=O)CSc1cccc[n+]1[O-]`, the inhibition is -18.1%. On to `N#Cc1ccc(CN2CCN(CC(=O)Nc3ccccc3C(=O)NC3CC3)CC2)cc1`, for which the inhibition was -9.82%. Take `COc1ccc(C)cc1S(=O)(=O)N1CCN(S(=O)(=O)c2cc(C(=O)O)ccc2C)CC1`: the inhibition is -3.35%.

Consider `COc1cc(OC)cc(-c2c(-c3cccs3)c3cc(-c4ccc(OC)nc4)ccc3n2C)c1`, for which the inhibition was 30.1%. To `O=C(/C(=C/c1cccc(Cl)c1)c1nc2ccccc2[nH]1)c1ccccc1` belongs 79.9% (active); to `c1ccc(-c2ccc(OCCN3CCOCC3)cc2)cc1`, 5.72%. Regarding `CN1CCN(c2ccc(S(=O)(=O)Nc3ccccc3)cc2[N+](=O)[O-])CC1`, the inhibition was 49.9%. On to `CCCN1CCN(C(=O)CCCNC(=O)c2ccc(Cl)cc2)CC1`, for which the inhibition was -11.6%.

Take `CCOc1ccccc1NC(=O)CCc1ccc(C)o1`: the inhibition is 0.408%. Regarding `O=C(NNC(=O)c1ccc(Cl)cc1Cl)c1cccs1`, the inhibition is 5.32%.

Turning to `Cc1cccc2cc3c(N)c(C(=O)N4CCCc5ccccc54)sc3nc12`, the inhibition was 85.3% (active). With `CCOC(=O)[C@H]1[C@H]2COc3ccc(OC)cc3[C@@H]2N2C(=O)c3ccc(F)cc3NC(=O)[C@@]12C`, the inhibition was 9.18%. On to `CC(C)CC1(C)NC(=O)N(CC(=O)Nc2ccc3c(c2)OCCO3)C1=O` (configuration not stated), for which the inhibition was -19%. Take `CC(=O)NC(CC(=O)Nc1ccc(S(=O)(=O)N2CCOCC2)cc1)c1ccccc1` (configuration not stated): the inhibition is -4.54%. In the case of `Cc1ccc(CSc2nc(-c3ccccc3)c(C#N)c(=O)[nH]2)cc1`, the inhibition was 27.6%.

On to `FC(F)(F)c1cccc(NC(=S)Nc2cccc(Cl)c2)c1`, for which the inhibition was 52.9%. Turning to `O=C1CSc2ccc(C(=O)NCc3ccccn3)cc2N1`, the inhibition is -3.45%.

For `CCOC(=O)[C@H]1[C@H]2COc3cc(OC)ccc3[C@@H]2N2C(=O)CN(Cc3ccc(Cl)cc3)C(=O)[C@@]12C`, the inhibition was -21.1%. To `COC(=O)c1c(NC(=O)COc2ccc(Cl)cc2Cl)sc2c1CC(C)(C)NC2(C)C` belongs 103% (active); to `CC(C)c1ccc(Cc2nnc(NCCCO)[nH]c2=O)cc1`, 13.6%; to `COCCN(C(=O)c1ccco1)c1nnc(-c2ccc(OC)cc2)s1`, -23%. As for `Cc1nn(C)c(C)c1NS(=O)(=O)c1ccc(OC(F)(F)F)cc1`, the inhibition was 1.58%. As for `CCCC(=O)Nc1nc2ccc(NC(=O)c3c(F)c(F)c(OC)c(F)c3F)cc2s1`, the inhibition was 92% (active). For `O=C1COc2ccc(C(=O)COC(=O)c3ccccc3Cl)cc2N1`, the inhibition was -17.8%. To `CC(C)NC(=O)Nc1cccc2c1O[C@H](CN(C)S(=O)(=O)c1cccs1)[C@@H](C)CN([C@H](C)CO)C2=O` belongs -18%.
